Over roughly 110,000 compounds, “z-score” has its median near -0.1; the highest 2% begin near 2. For the sample, the highest values were picked, then their nearest neighbours and some compounds at random. Activity calls are given as the source filed them.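 How the source made its calls: active means z-score in the third read window above 3 or below -3; inactive means the rest.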

The target of the experiment is Metabotropic glutamate receptor 8 (Rattus norvegicus) (UniProt P70579). Put plainly: rat mGluR8 modulators via GIRK flux, primary screen, cell-based, thallium flux, HTS (AID 488969). The note with it: HEK293 rat mGluR8, GIRK (G protein-gated inwardly rectifying potassium channel) thallium flux, FluoZin2; at 10 µM; stronger effect = higher value; submaximal glutamate (EC20) added with thallium.
Chain of Metabotropic glutamate receptor 8 (Rattus norvegicus) (P70579 whole entry, looked up): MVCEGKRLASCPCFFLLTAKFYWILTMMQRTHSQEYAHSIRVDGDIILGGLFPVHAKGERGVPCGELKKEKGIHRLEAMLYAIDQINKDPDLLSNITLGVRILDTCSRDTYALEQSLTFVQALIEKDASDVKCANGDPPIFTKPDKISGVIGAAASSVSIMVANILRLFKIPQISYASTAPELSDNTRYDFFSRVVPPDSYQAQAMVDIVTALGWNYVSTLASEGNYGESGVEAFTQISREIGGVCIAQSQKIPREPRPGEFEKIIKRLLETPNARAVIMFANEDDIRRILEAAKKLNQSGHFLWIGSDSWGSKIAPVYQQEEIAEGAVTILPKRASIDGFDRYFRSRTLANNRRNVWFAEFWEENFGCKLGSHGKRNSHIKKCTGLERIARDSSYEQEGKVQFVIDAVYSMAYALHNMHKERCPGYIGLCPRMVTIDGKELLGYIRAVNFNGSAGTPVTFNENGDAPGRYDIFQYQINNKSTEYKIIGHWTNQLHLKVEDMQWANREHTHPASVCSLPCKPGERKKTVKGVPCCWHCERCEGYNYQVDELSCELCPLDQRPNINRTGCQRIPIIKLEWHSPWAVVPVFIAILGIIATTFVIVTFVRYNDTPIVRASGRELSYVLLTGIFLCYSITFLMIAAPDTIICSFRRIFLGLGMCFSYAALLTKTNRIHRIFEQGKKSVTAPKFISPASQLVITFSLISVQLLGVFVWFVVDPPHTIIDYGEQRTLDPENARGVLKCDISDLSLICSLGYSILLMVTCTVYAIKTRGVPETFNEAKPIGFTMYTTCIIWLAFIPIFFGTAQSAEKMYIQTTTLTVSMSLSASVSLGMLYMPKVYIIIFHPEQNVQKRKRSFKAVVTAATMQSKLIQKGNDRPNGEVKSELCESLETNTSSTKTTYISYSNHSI
As for `Cc1nn(CC(=O)Nc2cc(S(=O)(=O)N(C)C)ccc2Cl)c(C)c1[N+](=O)[O-]`, the z-score was found to be 0.164. For `CC1CCCCN1S(=O)(=O)c1ccc(NC(=O)c2cccs2)cc1` (stereo not drawn) the value was -0.377; for `Cc1cc(C(=O)NCc2ccccc2F)cs1`, -0.288. Then `CC(C)C1Cc2c(sc(NC(=S)NC(=O)c3ccccc3)c2C#N)CO1` (stereo not drawn), with -0.13. Then `S=C(NCc1ccncc1)Nc1cccc(Cl)c1`, with -0.135; and `COc1ccc2nc(N3C(=O)CC(Cc4ccc(Cl)cc4)C3=O)sc2c1` (stereo not drawn), with -0.21. On to `CC(Oc1ccc(Cl)cc1)C(=O)NNC(=S)NC(=O)c1ccco1` (stereo not drawn), for which the z-score was 5.62 (active). Then `CCOc1cc(CNCCc2ccc(S(N)(=O)=O)cc2)ccc1OCC(=O)NC1CCCCC1`, with 0.417; and `CC(C)CC(=O)N1CCN(S(=O)(=O)c2ccc3ccccc3c2)CC1`, with -1.99; and `S=c1nc[nH]c2c1[nH]c1ccccc12`, with 0.0879. Molecule `Cc1nn(C)cc1NC(=O)CC12CC3CC(CC(C3)C1)C2` yielded a z-score of -0.0159. For `CCCn1nnc(NC(=O)COc2ccc(CC)cc2)n1` the value was -0.0151. For `NC(=O)N/N=C\c1cc(Br)ccc1O` the value was -0.265. `CC(=O)Nc1ccc(SCC(=O)Nc2ccccc2-c2ccccc2)cc1` yielded a z-score of -0.153.

Regarding `Cc1ccc(N(C(C)C(=O)Nc2ccc(S(=O)(=O)N3CCOCC3)cc2)S(C)(=O)=O)cc1` (stereo not drawn), the z-score is 0.137. Turning to `Cc1cccc(CSc2cccc3cccnc23)c1`, the z-score is 8.5 (active).

In turn, `Cc1cc(C(=O)NCC(=O)OCC(=O)N(C(C)C)C(C)C)ccc1[N+](=O)[O-]` gave a z-score of -0.0582. With `O=C(NCc1ccccc1)c1ccc2c(=O)n(CCCN3CCCC3=O)c(=S)[nH]c2c1`, the z-score was 4.92 (active).

Take `CCN(C(=O)CN1CCN(c2ccccc2OC)CC1)c1c(N)n(Cc2ccccc2)c(=O)[nH]c1=O`: the z-score is 0.391. For `COc1cccc(Nc2ccc(C(=O)O)cc2[N+](=O)[O-])c1` the value was 0.594; for `O=C(CCc1ccccc1)NNC(=O)c1ccc(NC(=O)c2ccccc2)cc1`, 0.0748; for `O=C(CNC(=O)c1ccccc1F)N/N=C/c1cc(Br)ccc1OC(=O)/C=C/c1ccco1`, -0.338.

For `O=C(Nc1ccc(Cc2ccncc2)cc1)C1CCC(N2C(=O)C3C4C=CC(C5CC45)C3C2=O)CC1` (stereo not drawn), the z-score is -0.424. Then `CCCN(CCC)CCCNC(=O)c1cc2c(=O)n(C)c3ccccc3c2n1C`, with 4 (active).

Consider `CCc1ccc(C(C(=O)NCc2ccc(OC)cc2)N(CCOC)C(=O)Cc2cccs2)cc1` (stereo not drawn), for which the z-score turned out to be -0.37.

`Cc1cc(NC(=O)COc2ccccc2)n(-c2ccccc2)n1` displayed a z-score of -0.119. `CCOC(=O)c1nc2cc3n(c(C)c-2c1C)C(C)C(CC)=C3C` (stereo not drawn): the z-score is 2.31. Molecule `Cc1c(C(=O)NCCc2ccc3c(c2)OCCO3)oc2ccccc12` showed a z-score of -0.63.

As for `COc1ccc(C(=O)NC(=S)N2CCC(C)CC2)cc1`, the z-score was 14.2 (active). Then `CC1=CCC(C(=O)O)C(C(=O)Nc2nc3ccc(S(C)(=O)=O)cc3s2)C1` (stereo not drawn), with 0.387; and `Cc1c(C(=O)O)cccc1-c1ccc(C=O)o1`, with 0.12; and `Cc1cccc(Sc2ccc([N+](=O)[O-])cc2[N+](=O)[O-])n1`, with -0.278.

Turning to `CCCCn1c(SCc2nc(N)nc(Nc3ccccc3C)n2)nc2ccccc2c1=O`, the z-score was 3.44 (active). Then `O=C(NN1CCOCC1)c1cc(-c2ccc(Br)cc2)nc2ccccc12`, with 2.02; and `CCOc1ccc(-c2nnn(CC(=O)NCc3ccco3)n2)cc1OCC`, with 0.241; and `COC(=O)c1ccccc1NC(=O)CSc1nnc(Cc2ccc(Cl)cc2)o1`, with -0.323. Then `COc1ccc(C(=O)C2CCN(C(=O)c3ccc(C)cc3)CC2)cc1`, with -0.285; and `O=[N+]([O-])c1cccnc1N1CCC(c2cc(-c3cccc(C(F)(F)F)c3)n[nH]2)CC1`, with -0.378.

With `Cc1ccc(C)c(NC(=S)NNC(=O)c2sccc2C)c1`, the z-score stood at 1.53. Then `O=S(=O)(N/N=C/c1cn(Cc2ccccc2)c2ccccc12)c1ccccc1`, with -0.216; and `COC(=O)c1ccc(NC(=O)CSc2nnc(COc3ccccc3)n2C)cc1`, with 11.8 (active). For `CCCCCc1ccc(S(=O)(=O)NCCc2ccncc2)cc1` the value was 0.483; for `CCCC(C)NC(=O)c1ccc2[nH]c3c(c2c1)CC(C)CC3` (stereo not drawn), -0.815; for `Cc1cc(C)nc(/N=C2\NC(=O)CC3C(=O)NCCN23)n1` (stereo not drawn), -0.12.

Take `Cc1ccc2cccc(NC(=O)C(F)(F)F)c2n1`: the z-score was 0.599. Then `O=C(c1cnn2c(C(F)(F)F)cc(-c3ccc4c(c3)OCO4)nc12)N1CCCC1`, with -0.369; and `Cc1ccc(S(=O)(=O)Nc2ccc3nc(C)sc3c2)cc1`, with -0.613. For `CNC(=O)c1ccc2nc(NC(C)=O)sc2c1` the value was 8.42 (active); for `COc1ccccc1NC(=O)c1ccc(COc2ccc3c(c2)CCC3)cc1`, -0.228; for `COc1ccc2nc(N3C(=O)/C(=C/c4ccc(Cl)cc4)NC3=S)sc2c1`, 6.84 (active). Then `COc1ccc(NC(=O)CN(c2ccc(C)cc2)S(=O)(=O)c2c(C)nn(C)c2C)cc1OC`, with -0.248. `COc1cc(C2NC(=O)NC(O)(C(F)(F)F)C2C(=O)c2cccs2)ccc1O` (stereo not drawn) gave a z-score of -0.852.

Molecule `O=C(CC(c1ccco1)C1CCCCC1=O)c1ccccc1` (stereo not drawn) registered a z-score of -0.656. Then `S=C1NC(c2ccccc2)=NCN1c1ccccc1`, with 0.145; and `CCCNC(=O)C(=O)Nc1ccc(N(C)C)cc1`, with -0.0526; and `Cc1ccc(NC(=S)NNc2ncc(C(F)(F)F)cc2Cl)c(C)c1`, with 2.04.

Take `CC1CCCCN1CCNC(=O)c1ccc2c(=O)n(CCc3ccccc3)c(=O)[nH]c2c1` (stereo not drawn): the z-score was 0.188. Consider `Cc1cccc(NC(=O)NC(=S)NC(=O)c2ccccc2)c1`, for which the z-score was determined as 2.86. `Cc1cc(NC(=O)C2C3C(=O)N(Cc4ccc(Cl)cc4)C(C(=O)NCc4ccccc4)C34C=CC2(C)O4)no1` (stereo not drawn) yielded a z-score of 0.193.

On to `C=C(C)[C@H]1CC=C(C)/C(=N/NC(=O)CNc2ccccc2OC)C1`, for which the z-score is 0.284.

In the case of `CC(=O)c1c(C)[nH]c(C(=O)N2CCN(C(=O)c3ccco3)CC2)c1C`, the z-score was -0.564. Then `Cc1ccc(S(=O)(=O)N(C)/C(=N/S(=O)(=O)c2ccccc2)c2ccccc2)cc1`, with -0.162; and `COc1ccc(OCC(O)Cn2c(Nc3ccccc3)nc3c2c(=O)n(C)c(=O)n3C)cc1` (stereo not drawn), with -0.45; and `O=C(NC1CCCC1)C1CCN(c2nccs2)CC1`, with 0.382. For `COc1cc(NC(=O)CSCC(=O)Nc2cccc(C(F)(F)F)c2)c(Cl)cc1Cl` the value was -0.193; for `COc1cc(-c2nnc(CSc3nc4ccccc4s3)o2)cc(OC)c1OC`, -3.36 (active). Then `CC(C)(C)NS(=O)(=O)c1ccc(NS(C)(=O)=O)cc1`, with -0.0947; and `CCc1ccccc1NC(=O)CSc1nc2n[nH]c(C)c2c(=N)n1-c1cccc(OC)c1`, with 0.747. As to `COc1cc(C)nc(N(C)S(=O)(=O)c2ccccc2Cl)n1`, the z-score was -0.0755.

As for `c1ccc(-c2nnc3ccc(N4CCCC4)nn23)cc1`, the z-score was -4.38 (active). Then `COCCn1c(SCc2nc(N)nc(Nc3ccccc3C)n2)nc2ccccc2c1=O`, with -0.279; and `CCN(CC)CCCn1c(=S)[nH]c2cc(OC)c(OC)cc2c1=O`, with -0.0622; and `Brc1ccc2[nH]c3c(N4CCc5ccccc5C4)ncnc3c2c1`, with -0.00372.

(Values after PubChem BioAssay AID488969 (Vanderbilt High Throughput Screening Facility, 2010).)
